Measured values: PubChem BioAssay AID995 (National Center for Advancing Translational Sciences (NCATS), 2007)
Among all 72,000 compounds or so, about 710 (0.99%) were called active. Roughly 7% stayed inconclusive and do not appear here. The full list was thinned out, with actives kept by preference. A number with no mark means an inactive call. Calls come from the whole dose curve; as a rule, active = well fitted inhibition curve with a large enough effect; inconclusive = small, poorly fitted or top-dose-only effect; inactive = no such curve, though single readings can be large or run the other way.

Test: qHTS Assay for Inhibitors of the ERK Signaling Pathway using a Homogeneous Screening Assay; note: nearly all actives have a fitted effect of over 55% in size
Settings: HEK293-V1b, vasopressin-stimulated pERK AlphaScreen; series mostly up to 57.5 µM; activity, negative = inhibition: at the top concentration
Text: qHTS Assay for Inhibitors of the ERK Signaling Pathway using a Homogeneous Screening Assay; note: nearly all actives have a fitted effect of over 55% in size
NIH Chemical Genomics Center [NCGC]
NIH Molecular Libraries Screening Centers Network [MLSCN]
Assay Submitter (PI): Dr. Wei Zheng, NCGC/NIH
The Ras/extracellular-signal-regulated kinase (ERK) mitogen activated protein (MAP) kinase signaling pathway (ERK1/2 cascade) plays is a key role in transmitting signals from the cell surface to the nucleus (Nishida and Gotoh 1993; Chang and Karin, 2001). The cascade is initiated by the small G-protein Ras, which recruits Raf […], where activation occurs. Alternatively, this pathway can be activated by elevating intracellular cAMP.
Activation of the ERK pathway is essential in increased cell division and cell survival. Sustained and constitutive activation of the ERK pathway, however, has been linked to uncontrolled cell proliferation, increased cell survival, and tumor progression. Thus, the ERK has been as an attractive target for cancer chemotherapy in the past few years (Sebolt-Leopold and Herrera, 2004). Given its physiological and pathological importance, assessment of ERK phosphorylation has been broadly performed in both basic research and drug discovery. Most assays for the measurement of ERK phosphorylation use the antibody-based detection methods, such as western blot and ELISA. These assays require multiple reagent additions with cell wash steps and are not suitable for high throughout screening.
The current cell-based ERK phosphorylation assay was performed using AlphaScreen platform. AlphaScreen is a two bead-based proximity-dependent chemical energy transfer luminescent assay platform. The assay reagents (ERK SureFire(TM) kit) were supplied from TGR BioSciences (Australia). In the presence of specific antibodies, phosphorylated ERK will bring "donor" and "acceptor" beads to a proximity range (<200 nm), and subsequently lead a chemical luminescent reaction upon exciting donor beads with 680 nm laser. To exclude the assay-related false positives, we used a biotinylated rabbit IgG to perform counter-screen. The biotinylated antibody mimics the phosphorylated ERK1/2 for bringing streptavidin coated beads and protein-A coated beads to a proximity range for the AlphaScreen detection.
NCGC Assay Protocol Summary:
HEK293 cells stably expressing type-1 vasopressin receptor (V1b) were maintained in DMEM medium (Invitrogen, Carlsbad, CA) at 37C under a humidified atmosphere containing 5% CO2 and 95% air. The medium contained 10% FBS, 2 mM L-glutamine, non-essential amino acid, pyruvate and 50 U/ml penicillin and 50 ug/ml streptomycin (Invitrogen). The aliquots of frozen cells were stored at -135C and used for the compound screening. All compounds were screened as titrations from 0.6 nM to 46 uM final concentration. Vasopressin was used to stimulate the ERK phosphorylation pathway. The ERK phosphorylation in cells was determined using an AlphaScreen assay kit provided by PerkinElmer. Data were normalized to the controls for basal activity (DMSO only) and 100% activation (25 nM vasopressin). AC50 values were determined from concentration-response data modeled with the standard Hill equation.
(1) Seed 4 ul/well of resuspended frozen HEK293 cells containing 2000 cells in white 1536-well plates for overnight with 1% FBS at 37C under a humidified atmosphere containing 5% CO2 and 95% air.
(2) Add 23 nL compounds in DMSO solution. The final titration was 0.6 nM to 46 uM.
(3) Incubate at 37C for 30 min.
(4) Dispense 0.5uL vasopressin (25 nM in final)
(5) Incubate at 37C for 5 min.
(6) Dispense 0.5uL of 1:2 diluted 5x lysis buffer.
(7) Incubate at 37C for 10 min.
(8) Dispense 1.5uL of mixture of activation buffer and reaction buffer with AlphaScreen beads (streptavidin donor beads and protein-A acceptor beads, 10 ng/well for each).
(9) Incubate at room temperature for 5 hr.
(10) Detect the assay plate in an EnVision plate reader (PerkinElmer) using the AlphaScreen detection mode.
[…]
% is set by controls: 0 for no effect and ±100 for the full control effect; potency is the fitted concentration of half-maximal effect.

SMILES	activity, negative = inhibition	Potency
Cn1c(N)c(C(=O)COC(=O)c2cc(C(F)(F)F)nc3c(C(F)(F)F)cccc23)c(=O)n(C)c1=O	-13.9%	–
COc1ncc2nc(-c3ccc(Cl)cc3)c(=O)n(C)c2n1	-0.77%	–
C=CCOC(=O)C(C(C)=O)C(NC(=O)OC)c1ccccc1 (stereo not drawn)	29.5% [at 11.5 µM]	–
Oc1c(CN2CCOCC2)ccc(CN2CCOCC2)c1O	-4.14% [at 11.5 µM]	–
O=C(c1cnccn1)N1CCC2(CCCN(Cc3ccccc3)C2)CC1	-10.5%	–
COc1ccccc1CNc1cc(-c2ccccc2CN(C)C)ncn1	11.9%	–
Nc1nc2nc(Cl)[nH]c2c(=O)[nH]1	19.7%	–
CC(=O)OCC(=O)[C@@]1(O)CCC2C3CCC4=CC(=O)CC[C@@]4(C)[C@]3(F)C(O)C[C@]21C (stereo partly drawn)	-18%	–
COC(=O)[C@@]1(Cc2ccc(OC)cc2)[C@H]2c3cc(C(=O)N4CCCC4)n(Cc4ccc(C(F)(F)F)nc4)c3C[C@H]2CN1C(=O)c1ccccc1	2.03%	–
O=C(Nc1ccccc1)N[C@H]1C[C@H](C(=O)O)Nc2cc(Cl)cc(Cl)c21	-10.9%	–
Cc1nc2cnc(N3CCNCC3)nc2n(CCc2ccccc2)c1=O	-26.2%	–
C=C1C([C@@]2(C)C(OC(C)=O)CC(=O)O[C@@](C)(COC(C)=O)C2CC(=O)OC)C(OC=O)C(OC(=O)C(O)C(C)CC)[C@]2(C)C(c3ccoc3)CC(=O)C12O (stereo partly drawn)	22.9%	–
N[C@H](C(=O)O)c1ccc(C(=O)O)c(O)c1	-22.7%	–
CCCN1[C@H](C(=O)OC)C[C@@]2(O)[C@@H](O)[C@@H](O)[C@@H](O)C[C@@H]12	26.9%	–
CC(C)(O)CCC(O)[C@@](C)(O)C1CC[C@]2(O)C3=CC(=O)C4CC(O)C(O)C[C@]4(C)C3CC[C@]12C (stereo partly drawn)	-0.972%	–
N#Cc1ccccc1-c1ccc2ncnc(NCc3cccnc3)c2c1	-12.3%	–
Cc1cc(C)cc(N)c1	7.96%	–
Fc1ccc(-c2nnc3sc(-c4ccc5c(c4)OCO5)nn23)cc1	6.41%	–
COC(=O)[C@@H]1C[C@@]2(O)[C@@H](O)[C@@H](O)[C@@H](O)C[C@H]2N1Cc1ccc(C)s1	-22.8%	–
C#CCCCCCCCCCCCCCCCC(=O)O	9.99%	–
CC(=O)OCC(=O)C1CCC2C3CCC4=CC(=O)CC[C@@]4(C)C3CC[C@]12C (stereo partly drawn)	-26.6%	–
O=C(CSc1nnc(-c2cccnc2)n1Cc1ccco1)c1ccc(Cl)c(Cl)c1	10.5%	–
COc1c(C(C)C)oc2cc3oc(=O)ccc3cc12	29.4%	–
COc1ccc(-c2nn3c(-c4ccccc4)nnc3s2)cc1OC	–	7.94 µM (active)

SMILES	activity, negative = inhibition	Potency
CN(CCOc1ccc(CC2SC(=O)NC2=O)cc1)c1ccccn1 (stereo not drawn)	23.1%	–
CCCn1c(-c2ccc(F)cc2)nc2c(NCC3CCCN3CC)nc(C)nc21 (stereo not drawn)	-24.4%	–
COC1[C@H](OC(N)=O)C(O)[C@H](Oc2ccc3c(O)c(NC(=O)c4ccc(O)c(CC=C(C)C)c4)c(=O)oc3c2C)OC1(C)C (stereo partly drawn)	14.4%	–
Cc1c(O)cc(O)c2c(=O)c(-c3ccc(O)cc3)coc12	10.2%	–
CCCCCn1c(SCCC(C)C)nc2c1c(=O)[nH]c(=O)n2C	-28.8%	–
COC(=O)[C@@]1(Cc2ccc(OC)cc2)[C@H]2c3cc(C(=O)N4CCCC4)n(Cc4ccc(OC(F)(F)F)cc4)c3C[C@H]2CN1C(=O)c1ccccc1	3.07%	–
CC1(C)SC2c3ccccc3C(=O)N2[C@@H]1C(=O)NCc1ccco1 (stereo partly drawn)	–	inactive
COC(=O)[C@@H]1C[C@H]2CC[C@H](O)C[C@H]2N1Cc1ccc(N2CCN(C)CC2)cc1	11.9%	–
O=C(c1cc(C(F)(F)F)cc(C(F)(F)F)c1)N1CCC[C@@]2(CCN(c3ccccn3)C2)C1	-25.8%	–
O=C(CN1CCN(C2CCCCC2)CC1)Nc1ccccc1N1CCCCC1	–	25.1 µM (active)
CC(=O)c1ccc(-n2nnnc2SCC(=O)N2CCN(C(=O)c3ccco3)CC2)cc1	-14%	–
Cn1nnnc1SCC(=O)N1CCN(C(c2ccccc2)c2ccccc2)CC1	2.32%	–
O=c1c(CCc2ccccc2)nc2cnc(N3CCNCC3)nc2n1Cc1cccs1	–	inactive
CC1(C)OC(C(O)(c2ccccc2)c2ccccc2)C(C(O)(c2ccccc2)c2ccccc2)O1 (stereo not drawn)	31.6% [at 11.5 µM]	–
COc1ccc(OC)c(NC(=O)CSc2nc(N)c(-c3ccccc3)c(=O)[nH]2)c1	-26.5%	–
O=C(CSc1nnc(-c2cccs2)n1Cc1ccco1)c1ccc2c(c1)OCO2	–	31.6 µM (active)
COCCn1c(=O)c(-c2cccc(F)c2)nc2cncnc21	-9.32%	–
CC(C)CO/N=C1/C[C@@H](O)[C@@H](O)[C@@H]2[C@@H]3C(=O)N(C[C@@H]4CCCO4)C(=O)[C@H]3CC[C@@H]12	8.6% [at 11.5 µM]	–
COC(=O)NC(c1ccccc1)[C@]1(C(C)=O)CCCC1=O (stereo partly drawn)	-3.18% [at 11.5 µM]	–
COc1ccccc1N1CCN(C[C@@H]2CN3C(=O)N(C)c4ccccc4C3=N2)CC1	-15.9%	–
CCN1CCCC1CNc1ncnc2c1[nH]c1ccc(F)cc12 (stereo not drawn)	-11.8%	–
COc1ccccc1-c1nnc(SCC(=O)Nc2ccccc2)o1	–	25.1 µM (active)
C/C(=C\C(=O)c1ccccc1)Nc1cccc(O)c1	–	7.94 µM (active)
CCC[C@@H]1C[C@@]1(CCC)[C@@H](NC(=O)c1ccccc1)c1ccc(C(=O)OC)cc1	23.3%	–

SMILES	activity, negative = inhibition	Potency
Oc1ccccc1CNCc1ccccc1O	19.3% [at 11.5 µM]	–
NCCCNCCCCN(CCCN)/[N+]([O-])=N/O	-1.46%	–
O=C1c2ccccc2C(Nc2ccc3c(c2)OCCO3)N1Cc1ccco1 (stereo not drawn)	–	25.1 µM (active)
CN(C)/C=N/c1cc(=O)n(C)c(=O)n1CC1CC1	0.0595%	–
COc1cc(-c2nn3c(-c4cccc(C)c4)nnc3s2)cc(OC)c1OC	-16.6%	–
Oc1ccc(O)c2c(O)cccc12	-3.49%	–
CCOc1ccccc1-n1c(SCC(=O)NCc2ccco2)nnc1-c1ccncc1	-1.62%	–
CC(C)CO	7.21%	–
O=C(CSc1nnc(-c2cnccn2)n1Cc1ccco1)c1ccc(Cl)c(Cl)c1	-26.5%	–
COC(=O)c1ccc(C23CC4(C2)[C@H](CN(Cc2cccnc2)[C@@H]4c2ccccc2)C3c2ccc(Cl)nc2)cc1 (stereo partly drawn)	-2.78%	–
O=C(c1ccco1)N1CCC2(CC1)CN(c1ncccn1)C2	–	inactive
CC(C)=CCC/C(C)=C/CO/N=C1/C[C@@H](O)[C@@H](O)[C@@H]2[C@@H]3C(=O)N(C(C)(C)C)C(=O)[C@H]3CC[C@H]12	7.53% [at 11.5 µM]	–
Nc1nc2[nH]c(=O)c(=O)[nH]c2c(=O)[nH]1	-3.19%	–
N#C/C(=C\c1ccc(O)c(O)c1)C(N)=O	-23.1%	–
Cn1nnnc1SCC(=O)N1CCN(Cc2ccccc2)CC1	–	31.6 µM (active)
N#Cc1cc2[nH]c(=O)c(=O)[nH]c2cc1[N+](=O)[O-]	-0.943%	–
Cc1ccnc(SCCn2c(Br)nc3c2c(=O)[nH]c(=O)n3C)n1	-5.19%	–
CCn1c(COc2ccc(OC)cc2)nnc1SCC(=O)Nc1cc(OC)ccc1OC	-28%	–
CC1O[C@@H](Oc2c(-c3ccc(O)c(O)c3)oc3cc(O)cc(O)c3c2=O)C(O)C(O)C1O (stereo partly drawn)	-4.83%	–
CC(=O)O[C@]1(C(C)=O)CC[C@@H]2[C@@H]3C=C(C)C4=CC(=O)CC[C@@]4(C)[C@H]3CC[C@]21C	35.5% [at 25.7 µM]	–
CC1(C)OC2CC(=O)OC[C@@]23C1CC(=O)[C@]1(C)C3CC[C@@]2(C)C(c3ccoc3)OC(=O)C3O[C@@]321 (stereo partly drawn)	5.86%	–
O=C(O)c1c(Br)c(Br)c(Br)c(Br)c1C1c2ccc(O)cc2Oc2cc(O)ccc21	-24.2% [at 11.5 µM]	–
O=c1c(-c2ccc(F)cc2)nc2cnc(N3CCOCC3)nc2n1-c1ccccc1	-29%	–
COc1ccc(-c2nc3cnc(N(C)C)nc3n(Cc3cccs3)c2=O)cc1	31%	–

SMILES	activity, negative = inhibition	Potency
Cc1ccc2nc(CC(=O)c3ccc4ccccc4c3)c(=O)[nH]c2c1	3.17% [at 11.5 µM]	–
COC(=O)[C@@]1(Cc2ccc(F)cc2)[C@H]2c3cc(C(=O)N4CCCC4)n(Cc4ccc(OC(F)(F)F)cc4)c3C[C@H]2CN1C(=O)c1ccccc1	4.38%	–
S=c1c2[nH]cnc2ncn1CCSc1ncnc2nc[nH]c12	-0.588% [at 11.5 µM]	–
C/C(=C\C(=O)c1cccnc1)Nc1ccc(C)c(C)c1	-5.4%	–
Fc1ccc2[nH]c3c(N4CCSCC4)ncnc3c2c1	–	12.6 µM (active)
CC1(C)C=CC(=O)[C@]2(C)C1CC(=O)[C@]1(C)C2CC[C@@]2(C)C(c3ccoc3)OC(=O)C3OC321 (stereo partly drawn)	-1.1%	–
Cc1ccc(NC(=O)c2cccc(N(C)C)c2)cc1NC(=O)c1ccc(O)cc1	-23%	–
CC/C=C/C/C=C/C/C=C/CCCCCCCC(=O)OCC	26%	–
COc1ccc(C[C@H](N)C(=O)N[C@@H]2[C@H](O)[C@H](n3cnc4c(N(C)C)ncnc43)O[C@@H]2CO)cc1	18.5% [at 25.7 µM]	–
Cc1noc(C)c1-c1nc(Nc2ccccc2)c2ccccc2n1	-25.9%	–
CC(=O)Oc1c2c(c3c(c1CC=C(C)C)O[C@@]14C(=CC5CC1C(C)(C)OC4(C/C=C(\C)C(=O)O)C5=O)C3=O)OC(C)(CCC=C(C)C)C=C2 (stereo partly drawn)	-10.8%	–
N#CCC(=O)NC(=O)NCC1CC1	12.1%	–
Cc1ccc(-n2ncc3c(N4CCN(c5ccc(F)cc5)CC4)ncnc32)c(C)c1	-27.4%	–
Cc1noc(C)c1-c1nccc(N2CCOCC2)n1	-10.5%	–
CCCOC(=O)C1=C(C)NC2=C(C(=O)C(C(=O)OC)C(C)C2)C1c1ccc(N(C)C)cc1 (stereo not drawn)	-12.3%	–
COc1ccccc1N1CCN(CCN2C(=O)c3ccccc3C(C)(C)C2=O)CC1	-25.3%	–
O=C(Nc1c[nH]c(=O)[nH]c1=O)Oc1ccccc1	-1.65% [at 11.5 µM]	–
Cc1c(S(=O)(=O)O)oc2c1C(=O)C(=O)c1c-2ccc2c1CCCC2(C)C	-6.22%	–
COc1ccc2[nH]cc(CCNc3nc(-c4cccc(NS(C)(=O)=O)c4)nc4ccccc34)c2c1	-30.4%	–
CCOC(=O)c1cnc(SCC(=O)NCc2ccco2)nc1N	–	25.1 µM (active)
C=C(C)C1CC=C(CO)CC1 (stereo not drawn)	22.5%	–
